VDR inhibitor = vitamin D3 receptor (human) inhibition. Potency, µM, for inactives: max response, negative = inhibition, usual class: inhibitors. actives 0.93% (n = 400,000). VDR-SRC2-3 peptide fluorescence polarization, 2 h. AID 504847; note: % is set by controls: 0 for no effect and ±100 for the full control effect
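VDR–SRC2-3 interaction, FP format. Cmpds 23 nl via pintool, brief spin, 2 h ambient incubation.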
L3MBTL1 inh = inhibitors of human L3MBTL1 | Q9Y468 | AlphaScreen L3MBTL1–H3K9me1 peptide binding | Potency, µM (top dose mostly 57.1 µM), for the others: at the top dose activity, negative = inhibition, most hits filed as inhibitors | actives 0.66% (n = 230,000) | AID 485360; note: % is set by controls: 0 for no effect and ±100 for the full control effect; nearly all actives have a fitted effect of over 60% in size
Target sequence (Q9Y468 whole entry, looked up): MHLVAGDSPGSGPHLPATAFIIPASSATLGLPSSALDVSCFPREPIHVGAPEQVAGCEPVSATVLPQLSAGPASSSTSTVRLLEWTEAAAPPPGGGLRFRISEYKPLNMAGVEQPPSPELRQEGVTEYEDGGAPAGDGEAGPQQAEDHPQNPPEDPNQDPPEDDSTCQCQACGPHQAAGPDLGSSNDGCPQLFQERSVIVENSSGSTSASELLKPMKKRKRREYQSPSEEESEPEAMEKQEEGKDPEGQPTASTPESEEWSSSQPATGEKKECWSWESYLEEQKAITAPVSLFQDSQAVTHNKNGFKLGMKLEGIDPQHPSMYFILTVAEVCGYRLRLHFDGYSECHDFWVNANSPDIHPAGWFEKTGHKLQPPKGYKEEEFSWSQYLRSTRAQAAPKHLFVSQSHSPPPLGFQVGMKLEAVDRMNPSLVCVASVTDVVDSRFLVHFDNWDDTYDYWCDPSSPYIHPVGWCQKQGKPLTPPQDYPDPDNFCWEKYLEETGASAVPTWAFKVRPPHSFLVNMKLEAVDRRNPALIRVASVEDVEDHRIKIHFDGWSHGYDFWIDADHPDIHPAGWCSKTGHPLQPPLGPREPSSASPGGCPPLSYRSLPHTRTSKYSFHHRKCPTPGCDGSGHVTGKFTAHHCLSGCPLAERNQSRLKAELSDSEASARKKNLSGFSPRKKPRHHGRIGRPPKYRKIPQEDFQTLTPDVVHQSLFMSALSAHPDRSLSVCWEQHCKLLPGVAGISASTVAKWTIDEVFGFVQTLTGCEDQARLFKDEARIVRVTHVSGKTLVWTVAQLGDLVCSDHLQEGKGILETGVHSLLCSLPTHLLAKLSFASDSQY
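Read-out is AlphaScreen signal from streptavidin donor and nickel chelate acceptor beads (10 ug/mL final each) bridging L3MBTL1 (50 nM) and biotinylated K9-monomethylated H3(1-15) peptide (75 nM), after 30 min compound exposure at room temperature.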
BAZ2B block = blocks human BAZ2B; Q9UIF8; AlphaScreen BAZ2B-H3K14Ac peptide displacement; Potency, µM (top dose mostly 114 µM), for inactives: at the highest dose activity change, negative = inhibition, most hits filed as inhibitors; actives 4.4% (n = 360,000); AID 504333; note: % is set by controls: 0 for no effect and ±100 for the full control effect; nearly all actives have a fitted effect of over 60% in size
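Compounds, titrated to a top concentration of 110 uM, were incubated 30 min at room temperature with preformed BAZ2B/acetyl-K14 H3 peptide complex (50 nM each). Proximity signal was measured by AlphaScreen after 20 min with beads.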
PLK1 PBD block = PLK1 (human) polo-box domain binding inhibition; P53350; Plk1 PBD binding of FITC phosphopeptide, fluorescence polarization; Potency, µM, without a hit: max response, negative = inhibition, usual class: inhibitors; actives 2.8% (n = 360,000); AID 720504; note: series mostly up to about 57 µM; % is set by controls: 0 for no effect and ±100 for the full control effect; nearly all actives have a fitted effect of over 65% in size
JMJD2A Tudor inh = inhibitors of human JMJD2A Tudor domain; AlphaScreen JMJD2A-Tudor / H3K4me3 peptide binding; Potency, µM (doses to about 114 µM), for the others: top-dose activity change, negative = inhibition, usual class: inhibitors; actives 4.4% (n = 390,000); AID 504339; note: % is set by controls: 0 for no effect and ±100 for the full control effect; nearly all actives have a fitted effect of over 50% in size
HP1b binding inh = inhibitors of HP1-beta chromodomain binding to methylated histone tails | AID 540317 | Potency, µM (highest dose often 114 µM), for the others: at the top dose activity change, negative = inhibition, hits mostly inhibitors | P83916 | actives 0.56% (n = 390,000) | AlphaScreen HP1-beta / biotin-H3K9me3 peptide binding; note: nearly all actives have a fitted effect of over 70% in size
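AlphaScreen: HP1-beta (50 nM) preformed 30 min with biotin-H3(1-18)K9me3 peptide (50 nM) in PBS pH 7.4, 0.01% Tween-20. Compound added for 30 min at RT, then streptavidin donor/nickel chelate acceptor beads (10 ug/mL) for 30 min.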
* hit, by the source's call; ? = inconclusive; nt = no result given; [ ] = remark or other dose. A selection: hits, their analogues and other compounds. The true share with any hit is near 6.9%. Calls come from the whole dose curve; as a rule, active = well fitted curve in the direction sought with a large enough effect; inconclusive = small, poorly fitted or top-dose-only effect, or another doubt; inactive = no such curve, though single readings can be large; an effect the other way counts as inactive or inconclusive. Potency is the fitted concentration of half-maximal effect.

SMILES	VDR inhibitor	L3MBTL1 inh	BAZ2B block	PLK1 PBD block	JMJD2A Tudor inh	HP1b binding inh
CC(C)(C)OC(=O)COc1ccc(/C=N/NC(=O)CN2CCCCC2)cc1	20%	nt	1%	2%	4%	39%
CC(C)Oc1ccc(C(=O)Nc2ccc(N(C)C)cc2)cc1	-4%	-11%	12%	-1%	?	-19%
CCOc1ccc(-c2c(C)nn3c(C)c(C(=O)NC(C)c4ccccc4)cnc23)cc1OCC (centres undefined)	8%	nt	-20%	nt	-28%	3%
COCCNC(=O)c1cc(Sc2ccc(F)cc2F)nc2ccccc12	7%	nt	3%	nt	-12%	18%
O=C(COC(=O)/C=C/c1cccc(F)c1)Nc1ncccn1	-12%	nt	56µM*	-9%	?	-5%
COC(=O)N1C(=O)[C@](Cc2ccccc2)(c2ccccc2)N1C(=O)OC	89µM*	-1%	-31%	15µM*	-17%	43%
O=C(Nc1ccc(Cl)c([N+](=O)[O-])c1)ONC1=NCCCCC1	-8%	nt	-13%	27µM*	-5%	14%
Cc1cc(-c2ccc(N=Nc3c(S(=O)(=O)O)cc4cc(S(=O)(=O)O)cc(N)c4c3O)c(C)c2)ccc1N=Nc1c(S(=O)(=O)O)cc2cc(S(=O)(=O)O)cc(N)c2c1O	?	0.2µM*	1.4µM*	nt	nt	nt
CC(C)C(=O)OCc1cn(-c2ccc(Cl)c(Cl)c2)nn1	-10%	19%	66%	21µM*	22µM*	-4%
NCCNc1cccc2ccccc12	50µM*	nt	nt	nt	nt	nt
COc1cccc(N2CCN(c3nc4ccc(C(=O)c5ccccc5)cc4n4c(C)nnc34)CC2)c1	-6%	nt	-27%	nt	-21%	8%
CCCC(=O)NC(c1ccccc1OC)c1ccc2cccnc2c1O (centres undefined)	-1%	?	25µM*	?	56µM*	-11%
C=CCN1C(=O)/C(=C2/Sc3ccccc3N2CCCS(=O)(=O)O)SC1=S	1%	?	?	11µM*	6%[11.4 µM]	?
Cc1ccc(-c2nnc3ccccc3c2C(=O)Nc2cccc(C(F)(F)F)c2)cc1	19%	nt	-23%	nt	-14%	59%
CN(C(=O)CSc1nc2c(c(=O)[nH]1)CCCC2)C1CCCCC1	-12%	0%	-4%	27µM*	?	-24%
Cc1c(C(=O)O)cccc1-n1c(C)cc(/C=C(/C#N)C(=O)NCc2ccccc2)c1C	14%	?	56µM*	-21%	-16%	17%
O=C(Nc1nc([C@@H]2O[C@H](CO)[C@@H](O)[C@H](O)[C@H]2O)cs1)NC(c1ccccc1)c1ccccc1	nt	nt	nt	4%	nt	nt
O=[N+]([O-])c1cccc(/C=C/c2nc[nH]c2[N+](=O)[O-])c1	2%	9%	-6%	-13%	3%[11.4 µM]	38%
CC(=O)c1ccc(-c2csc3ncnc(Sc4nnnn4C)c23)cc1	nt	nt	nt	nt	-20%	nt
COc1ccc(C2C3=C(NCCN=C3c3ccccc3)C(=O)N2c2ccccc2)c(OC)c1 (centres undefined)	1%	nt	nt	2%	-3%	36%
C=CCNC(=S)N1CCN(Cc2ccc3c(c2)OCO3)CC1	6%	34%[2.29 µM]	50µM*	-9%	14µM*	?
CCc1nn(CC(=O)N2CCN(C)CC2)c(=O)c2cccn12	0%	4%	0%	-9%	-9%	29%
NS(=O)(=O)c1ccc(NC(=O)COC(=O)Cn2cnc3ccccc3c2=O)cc1	1%	2%	nt	-13%	-6%	29%
CC(=O)NNC(=S)NC(=O)c1ccccc1	5%	12%	1%	-7%	20µM*	13%
COC(=O)CN1C(=S)N(c2ccc(OC)cc2)C(=O)/C1=C/c1ccc(N2CCOCC2)cc1	-11%	-8%[11.4 µM]	28µM*	-23%	?	?
COc1cccc(NC(=O)CN(C)C(=O)c2cc3c(s2)CCC3)c1	-7%	8.9µM*	56µM*	-27%	?	-7%

Screening results: PubChem, National Center for Advancing Translational Sciences (NCATS)
